Among the data in PubChem BioAssay AID504697 (The Scripps Research Institute Molecular Screening Center, 2011) are EC50 values, retold here.

Activity calls are given as the source filed them.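 Rule for the calls: active = EC50 at or below 10 µM; inactive = EC50 above 10 µM.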

This experiment is described as follows: fluorescence interference artefacts, compound only, dose response, artefact control for cardiac thin filament activator project, biochemical, no RTF in test wells (AID 504697).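 Note: emission near 535 nm under roughly 485 nm excitation as for IANBD.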 The following applies: compound-only fluorescence in RTF assay buffer with Ca2+ (no RTF in test wells), artifact counterscreen. In general terms: A counterscreen serves to expose hits that act by an unwanted route or on another target.
For the compound `CCN(CC)c1ccc(/C=C2\C(=O)c3ccc(C(=O)O)cc3C2=O)cc1`, the EC50 (usually the concentration at which the effect is half-maximal) is 1.04 µM (active).

For the compound `COc1ccc(N=C2NC(=O)S/C2=C\c2ccc(N(C)C)cc2)cc1`, the 50% effective concentration (EC50) was 5.67 µM (active).

Regarding `Cn1ncc2c(O/N=C(\N)c3ccc(C(F)(F)F)cc3)ncnc21`, the EC50 was > 71.5 µM (inactive).

Consider `O=C(C1=C(O)C(=O)N(CCN2CCOCC2)C1c1ccc([N+](=O)[O-])cc1)c1cccs1` (stereo unspecified), for which the EC50 is > 71.4 µM (inactive).

Consider `COCCn1c(=O)c2ccccc2c2ccccc2c1=O`, for which the EC50 is > 71.5 µM (inactive).

For the compound `Cc1ccc(S(=O)(=O)NCCCCCC(=O)Nc2ccccc2C)cc1`, the EC50 was > 71.5 µM (inactive).

Regarding `CC(C)CN1CCN(Cc2cccn2-c2ccc(Cl)cn2)CC1CCO` (stereo unspecified), the EC50 was > 71.5 µM (inactive).

Consider `COc1ccc(N/C=C2\C(=O)CCc3c2oc2cc(Cl)c(O)c(Cl)c32)cc1`, for which the concentration for a half-maximal effect (EC50) is 7.28 µM (active).

For the compound `CC(C)CNC(=S)NC(=O)c1ccccc1Cl`, the EC50 was > 71.4 µM (inactive).

Consider `COc1cc(-c2c(-c3ccc4c(c3)OCO4)noc2C)ccc1F`, for which the EC50 is > 71.4 µM (inactive).

As for `CCc1ccc(C(=O)NNC(=O)c2cccc(N3C(=O)CCC3=O)c2)cc1`, the EC50 was > 71.5 µM (inactive).

As for `O=C(COc1ccccc1F)NC1CC1`, the EC50 is > 71.5 µM (inactive).

As for `O=[N+]([O-])c1ccc(/C=C/C2=NN(c3ccccc3)C(c3ccco3)C2)cc1` (stereo unspecified), the EC50 was 1.04 µM (active).

Regarding `CCn1c(=O)c(C(=O)CN2CCCc3ccccc32)c(N)n(Cc2ccccc2)c1=O`, the EC50 was 62.2 µM (inactive).

As to `c1ccc2[nH]c3cc4ncnc4cc3nc2c1`, the EC50 is 17.9 µM (inactive).

Consider `C=CCn1c(C)c(/C=C/c2cc[n+](C)cc2)c2ccccc21`, for which the concentration for a half-maximal effect (EC50) is 4.64 µM (active).

For `C/C(O)=c1/ccc2cccc3nc(C)nc1c23`, the EC50 is > 23.8 µM (inactive).

Take `CCOC(=O)c1sc2nc(C)nc(SCC(=O)NC3CCS(=O)(=O)C3)c2c1C` (stereo unspecified): the EC50 is > 71.5 µM (inactive).

`O=c1[nH][nH]c(C(F)(F)F)c1C=NCc1ccccc1Cl`: the EC50 was > 71.4 µM (inactive).

On to `CC1(C)CCN2CCC(C)(C)c3c(O)ccc1c32`, for which the concentration giving a half-maximal response (EC50) was 5.84 µM (active).

In the case of `N=c1n(Cc2ccccc2)c2ccccc2n1CC(O)c1ccco1` (stereo unspecified), the EC50 was > 71.5 µM (inactive).

For the compound `COc1ccc(/C=N/NC(=O)c2cc(OC)c(OC)c(OC)c2)cc1CN1CCc2cc(OC)c(OC)cc2C1C` (stereo unspecified), the EC50 is > 71.5 µM (inactive).

As for `COc1ccccc1NS(=O)(=O)c1cc(NC(=O)c2cc3ccccc3oc2=O)ccc1C`, the EC50 was > 71.5 µM (inactive).

Take `CCN(CC)c1ccc(/C=C2\SC(N)=NC2=O)cc1`: the EC50 is 30.6 µM (inactive).

`CCC(C(=O)O)N1C(=O)/C(=C/c2cccn2C)SC1=S` (stereo unspecified): the EC50 was 35.3 µM (inactive).

As to `COc1cc(C(=O)Oc2ccccc2/C=N/NC(=O)c2ccc(Cl)cc2)cc(OC)c1OC`, the EC50 was > 71.5 µM (inactive).

As to `CCN(CC(=O)Nc1ccccc1C(F)(F)F)C(=O)c1ccc(-n2nc(C)c(CCC(=O)OC)c2C)cc1`, the EC50 is > 71.5 µM (inactive).

On to `CN1C(=O)/C(=C/C=C2\SCCN2C)OC1=S`, for which the EC50 is 15.9 µM (inactive).

Regarding `COc1ccc(/C=C2\SC(=S)N(CCCC(=O)Nc3ccccc3C(=O)O)C2=O)cc1OC`, the EC50 is 53.3 µM (inactive).

With `CN1CCS/C1=C/C=C1\SC(=S)N(CC(=O)O)C1=O`, the EC50 was 2.28 µM (active).

In the case of `CCN(CC)c1ccc(/C=c2\sc3nc4ccccc4n3c2=O)c(O)c1`, the EC50 is 14.4 µM (inactive).

Take `O=C(Nc1nc(-c2nc3ccccc3s2)cs1)C1COc2ccccc2O1` (stereo unspecified): the EC50 was > 71.5 µM (inactive).

`Cc1ccc[n+](-c2nc([O-])sc2C=O)c1`: the concentration giving a half-maximal response (EC50) was 5.53 µM (active).

In the case of `Cc1cccn2c(=O)c(/C=C3\SC(=S)N(CC(C)C)C3=O)c(NCCCOC(C)C)nc12`, the EC50 is 0.988 µM (active).

With `Cc1cc(/C=C2\SC(=S)N(C)C2=O)c(C)n1-c1ccccc1O`, the EC50 was 15.7 µM (inactive).

For `O=[n+]1c2c(n([O-])c3ccccc31)CCC2`, the EC50 is > 71.5 µM (inactive).
